Out of some 69,000 compounds screened, about 8,600 (12%) showed an effect of 50% or more. This is one part of a sample in which strong results are shown more often than they occur.
Tested on: Plasmodium berghei
Experiment: Screen against P. berghei liver stage (PbLuc), transformed with Luciferase, at 10uM
Type: functional, HepG2
Conditions: tested at 10 uM

Structure (SMILES)	INHIBITION [%]
Cc1cc(C)n(CC2CN(c3nnc(C)c(C)c3C#N)CCO2)n1 (stereo unspecified)	53.1
O=C1CC(c2ccccc2)C2(CCN(C(=O)c3ccncc3F)CC2)N1 (stereo unspecified)	32.2
O=C1NCCN1C1CCN(Cc2coc(-c3ccc(F)cc3)n2)CC1	52.5
O=C(c1ccc(F)c(F)c1)N1CCN2CCCC2C1 (stereo unspecified)	9.52
COCC(C)Nc1ccc(-c2nc(Cc3ccc(F)cc3)no2)cn1 (stereo unspecified)	49
Oc1ccc(N2CCC(Cc3ccccc3)CC2)nn1	83.8
Cn1ccnc1N1CCN(C(=O)Cc2ccc(Cl)cc2)CC1	-17.2
CCCN1CCC(CC(=O)N2CCC(C(O)c3nccn3C)CC2)CC1 (stereo unspecified)	6.69
Cn1cc(C[C@H]2[C@H](O)CCN2Cc2ccc3c(c2)OCO3)cn1	22.9
CC(C)(C)CN(CCC#N)C(=O)c1cccc(CC#N)c1	80
CCc1ncnc2c1CCN(C(=O)c1ccccn1)CC2	-0.813
CC(C)c1cc(NC(=O)CNC2CCc3nc(C(C)C)nn3C2)on1 (stereo unspecified)	35.7
CCOc1ccc(Cl)cc1CCNC(=O)c1ccc(=O)n(C)c1	-10.8
Cc1cc(C)c2c(OCC(=O)NCC(O)C(F)(F)F)nn(C)c2n1 (stereo unspecified)	-23.4
CCc1nc(CN2CCCN(Cc3nnc(C4CC4)o3)CC2)no1	37.9
Cc1ccc(CN2CCC3(CC2)CN(c2ccccc2)C(=O)CO3)o1	68.4
c1cncc(CN2CCCn3nnc(COCC4CC4)c3C2)c1	64.7
CC(NC(N)=O)C(=O)NCc1ccc(Br)c(F)c1 (stereo unspecified)	-31.1
CCn1ccnc1CN1CCN(c2cc(C)nc(C3CCCN3)c2)CC1 (stereo unspecified)	11.02
COc1cc(C)c2c(c1C)C[C@@H](C(C)C(=O)O)CC2 (stereo partly specified)	10.1
CC(C)NC(=O)CCCn1cnc2ccccc2c1=O	10.5
COCCN(C)C(C(=O)O)c1ccc(C)c(C)c1 (stereo unspecified)	19.4
Cc1nc(N2CCCC2)nc2c1CN(C(C)C)CC2	-10.4
Cc1nc(CN(C)C2CCN(Cc3cccc(F)c3)C2)no1 (stereo unspecified)	17.5

Structure (SMILES)	INHIBITION [%]
CC(C)c1cc(N2CCSCC2)n2nccc2n1	-6.03
CC(=O)c1ccc(S(=O)(=O)NCC2CCN(c3cnccn3)CC2)cc1	35
Cc1ccc(CN2CCc3c(CN(C)C)n[nH]c3C2)s1	13.7
Cc1ccc(S(=O)(=O)N2CCc3nc(C4CCNCC4)ncc3C2)cc1	68.2
O=C(Cn1nnc(-c2ccc(F)cc2)n1)N1CCOCC(O)C1 (stereo unspecified)	38.6
CC(CNC(=O)c1cc(Cl)ccc1I)N1CCCC1 (stereo unspecified)	30.5
CCn1c(CN(C)C(=O)c2ccc(N(C)C)nc2)nc2ccccc21	-17.4
c1ncn(CC2CN(Cc3nc(-c4ccsc4)no3)CCO2)n1 (stereo unspecified)	-3.165
CCOc1ccnc(N2CCCN(c3nc(C4CC4)ns3)CC2)n1	-75.5
CCOc1ncnc2c1CCN(C(=O)c1ccncc1F)CC2	54.4
Cc1csc(CNc2cccc(OCCN3CCCC3)c2)n1	28
Brc1cccc(-c2noc(C3COCCO3)n2)c1 (stereo unspecified)	-99.3
Cc1cnn(CCNCc2cc(-c3ccccc3)no2)c1	20.4
CN1CCC2(CCN(Cc3nccs3)CC2)C1=O	7.15
CC(C)CCc1nc(CNCC2CN(C)CCO2)cs1 (stereo unspecified)	-21.9
CN(C)CCOCC1CN(C(=O)c2ccsc2)Cc2ccnn2C1 (stereo unspecified)	-10.3
CCC1CN(C)c2ccccc2CN1C(=O)CCn1cncn1 (stereo unspecified)	44
COc1no[n+]([O-])c1-c1ccccc1	63.5
COc1ccc(N2CCCC3(C2)CN(c2nncs2)CCO3)cc1 (stereo unspecified)	65.6
CC(C)c1nc(CC(=O)Nc2nc(CN3CCCCCC3)cs2)cs1	59.7
Oc1nc(N2CCCC2)nc2c1CCN(Cc1ccsc1)CC2	61.7
CC(C)(C)CC(=O)NCC(=O)Nc1ccn(Cc2cccnc2)n1	21.6
COC(=O)c1ccc(N2CCN(C(=O)C(C)C)C(C)C2)cc1 (stereo unspecified)	-37.6
CCc1c(C)nc(N)nc1NCCSCc1[nH]cnc1C	69.4

Structure (SMILES)	INHIBITION [%]
CCc1nc(CN(C(C)=O)C2CCN(CCc3ccncc3)C2)no1 (stereo unspecified)	66.7
O=C(c1ccoc1)N1CCCC1C1CCN(Cc2ccccc2)CC1 (stereo unspecified)	51.1
O=C(c1cnccn1)N1CCCC(c2cccc(-n3ccnc3)n2)C1 (stereo unspecified)	50.1
Cc1ccc(CCc2nc(C3CCOC3)no2)o1 (stereo unspecified)	29
COc1ccc(OC)c2c(C)cc(N(CCO)CCO)nc12	1.79
CC1CCN(c2cncc(CCC3CCCN3)n2)CC1 (stereo unspecified)	35.8
Cc1ccc(OCCCNC(=O)Cc2nc3ncccn3n2)cc1	27.7
Cc1cc(C)n(-c2cncc(NCCNS(C)(=O)=O)n2)n1	29
CCCN1CC2(CCN(c3ccc(C(C)=O)cn3)CC2)CC1C(=O)O (stereo unspecified)	-12.5
CC(C)Cc1noc(CN2CCN(C(=O)c3cccs3)CC2)n1	0.891
COc1ccccc1N1CCC(CNCc2ccc(C#N)cc2)C1 (stereo unspecified)	40.9
CC(=O)Nn1ccc2c(nnc3c(-c4ccc(F)cc4)cnn32)c1=O	58.5
COc1cc(C(=O)O)cc(I)c1OCC(=O)NCCc1ccccc1	25.5
COCCN(C)C(=O)c1ccccc1-n1cc(CN(C)C)cn1	-29.8
COc1ccc(-c2ccc(C(=O)O)c(F)c2)c(F)c1	15.2
Cc1nn(C)c2cn(CC(=O)N3CCN(c4ccccn4)CC3)nc12	30
CC(C)(C)C1SCC(=O)Nc2c1c(O)nn2C1CCCCC1 (stereo unspecified)	37.4
COc1ccc(-c2nnc(C(C)N3CCOC(C)(C)C3)o2)cc1 (stereo unspecified)	21.6
O=C1CCCC2=Nc3nonc3NC(c3ccc(F)cc3F)C12 (stereo unspecified)	-37.6
CCCn1cc(C(=O)N2CCCC(Cc3nccs3)C2)cn1 (stereo unspecified)	17.4
CN(CC1(O)CCN(c2ccccn2)C1)C(=O)Cc1ccsc1 (stereo unspecified)	46
Cc1ccc(NCc2cncc3c2CCN(Cc2ccccn2)C3)nn1	-30.7
CCOc1cccc(C(=O)Nc2ccn(CC)n2)c1	-35.4

Source: ChEMBL document CHEMBL4513216, “Probing the Open Global Health Chemical Diversity Library for Multistage-Active Starting Points for Next-Generation Antimalarials” (ACS Infect Dis, 2020)
